Reference: PubChem BioAssay
Active and inactive are the calls of the source.

Columns and labels:
[1] = compounds binding Alexa647 anti-His antibody – biochemical, small-molecule microarray, 635 nm fluorescence, artefact control for SMM control protein annotation, primary screen (AID 1128); details: higher = more signal;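 also: score merges feature fluorescence with signal-to-noise for each printed compound spot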
[2] = tested on: Human papillomavirus type 1a E7 protein (residues 1-88); test: HPV1a E7 small-molecule binders, primary screen, biochemical, small-molecule microarray, residues 1-88, 635 nm (AID 1129); details: small-molecule microarray binding, fluorescence 635 nm; higher = more signal
[3] = target: Focal adhesion kinase 1 (Homo sapiens) (UniProt Q05397); test: PTK2 protein binding on printed compound slides – biochemical, small-molecule microarray, 635/667 nm fluorescence, BSA, DTT, primary screen (AID 1130); details: 635 nm fluorescence, higher = more signal;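 also: composite of spot emission at 667 nm and signal to noise over triplicate slides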
[4] = tested on: Fibrinogen (Alexa647-labelled); test: Alexa647-fibrinogen binding to printed small molecules – biochemical, small-molecule microarray, 635/667 nm fluorescence, artefact control for SMM control-protein annotation, profiling panel (AID 1131); details: fibrinogen-A647 binding fluorescence, higher = more signal;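 also: z-score merges 667 nm fluorescence with per-spot signal-to-noise over triplicate slides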
[5] = target: Follistatin (Homo sapiens) (UniProt P19883); test: FST protein binding to printed compounds – biochemical, small-molecule microarray, 635/667 nm fluorescence, primary screen (AID 1132); details: 635 nm fluorescence, higher = more signal
[6] = target: Fibroblast growth factor 2 (Homo sapiens) (UniProt P09038); test: basic fibroblast growth factor binding to printed compounds – biochemical, small-molecule microarray, 635/667 nm fluorescence, primary screen (AID 1133); details: FGF2, fluorescence 635/667, higher = more signal
[7] = JC-1 mitochondrial potential readout, lung cancer cells – cell-based, A549, JC-1 fluorescence, basal, 24 h, 100 nL, profiling panel (AID 1138); details: higher = more signal;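 also: A549 lung adenocarcinoma cells under basal conditions with no added stimulus; test concentration not given here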
[8] = tested on: Lefty1; test: Lefty1 protein binding to printed compounds – biochemical, small-molecule microarray, 635/667 nm fluorescence, primary screen (AID 1139); details: fluorescence 635/667, higher = more signal
[9] = tested on: wheat germ agglutinin (Triticum aestivum), Alexa647-labelled; test: Alexa647-WGA lectin binding to printed small molecules – biochemical, small-molecule microarray, 635/667 nm fluorescence, artefact control for SMM control-protein annotation, profiling panel (AID 1140); details: WGA-A647 binding, 635 nm fluorescence, higher = more signal;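 also: score merges 667 nm feature emission with signal to noise over triplicate slides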
[10] = target: Luciferin 4-monooxygenase (Photinus pyralis) (UniProt P08659); test: inhibition of purified Photinus pyralis luciferase – biochemical, luminescence, purified enzyme, 2006 set, primary screen (AID 1141); details: purified firefly luciferase, SteadyGlo luminescence, 30 min; higher = more signal, called active from +8 up or from −8 down;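 also: cell-free assay with purified firefly luciferase at 100 ng per well in PBS; test concentration not given here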
Sequence of Luciferin 4-monooxygenase (Photinus pyralis) (P08659 whole entry, looked up): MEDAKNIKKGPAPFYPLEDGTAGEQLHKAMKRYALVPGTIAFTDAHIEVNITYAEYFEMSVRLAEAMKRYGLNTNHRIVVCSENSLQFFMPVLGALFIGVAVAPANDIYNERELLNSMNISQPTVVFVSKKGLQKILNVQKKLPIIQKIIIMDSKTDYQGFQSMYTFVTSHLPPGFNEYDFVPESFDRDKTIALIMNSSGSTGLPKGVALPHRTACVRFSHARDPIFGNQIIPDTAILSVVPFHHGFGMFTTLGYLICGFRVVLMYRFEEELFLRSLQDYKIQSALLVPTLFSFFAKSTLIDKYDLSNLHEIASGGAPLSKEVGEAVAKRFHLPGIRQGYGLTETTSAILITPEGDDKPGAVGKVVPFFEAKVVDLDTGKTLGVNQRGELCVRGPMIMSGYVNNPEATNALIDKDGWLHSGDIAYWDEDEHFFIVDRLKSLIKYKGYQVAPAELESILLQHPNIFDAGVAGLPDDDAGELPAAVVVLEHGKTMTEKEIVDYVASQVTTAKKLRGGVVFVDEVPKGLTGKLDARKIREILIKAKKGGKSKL

Sequence of Follistatin (Homo sapiens) (P19883 whole entry, looked up): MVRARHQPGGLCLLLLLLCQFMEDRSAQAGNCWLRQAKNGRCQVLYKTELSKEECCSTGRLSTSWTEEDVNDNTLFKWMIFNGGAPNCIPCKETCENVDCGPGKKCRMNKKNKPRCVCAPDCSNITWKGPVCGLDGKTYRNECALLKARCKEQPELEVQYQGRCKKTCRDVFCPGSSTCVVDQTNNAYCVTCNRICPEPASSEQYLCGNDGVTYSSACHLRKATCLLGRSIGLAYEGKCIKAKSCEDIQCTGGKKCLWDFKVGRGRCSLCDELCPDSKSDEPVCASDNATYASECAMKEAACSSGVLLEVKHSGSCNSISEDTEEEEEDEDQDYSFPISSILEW
Sequence of Focal adhesion kinase 1 (Homo sapiens) (Q05397 whole entry, looked up): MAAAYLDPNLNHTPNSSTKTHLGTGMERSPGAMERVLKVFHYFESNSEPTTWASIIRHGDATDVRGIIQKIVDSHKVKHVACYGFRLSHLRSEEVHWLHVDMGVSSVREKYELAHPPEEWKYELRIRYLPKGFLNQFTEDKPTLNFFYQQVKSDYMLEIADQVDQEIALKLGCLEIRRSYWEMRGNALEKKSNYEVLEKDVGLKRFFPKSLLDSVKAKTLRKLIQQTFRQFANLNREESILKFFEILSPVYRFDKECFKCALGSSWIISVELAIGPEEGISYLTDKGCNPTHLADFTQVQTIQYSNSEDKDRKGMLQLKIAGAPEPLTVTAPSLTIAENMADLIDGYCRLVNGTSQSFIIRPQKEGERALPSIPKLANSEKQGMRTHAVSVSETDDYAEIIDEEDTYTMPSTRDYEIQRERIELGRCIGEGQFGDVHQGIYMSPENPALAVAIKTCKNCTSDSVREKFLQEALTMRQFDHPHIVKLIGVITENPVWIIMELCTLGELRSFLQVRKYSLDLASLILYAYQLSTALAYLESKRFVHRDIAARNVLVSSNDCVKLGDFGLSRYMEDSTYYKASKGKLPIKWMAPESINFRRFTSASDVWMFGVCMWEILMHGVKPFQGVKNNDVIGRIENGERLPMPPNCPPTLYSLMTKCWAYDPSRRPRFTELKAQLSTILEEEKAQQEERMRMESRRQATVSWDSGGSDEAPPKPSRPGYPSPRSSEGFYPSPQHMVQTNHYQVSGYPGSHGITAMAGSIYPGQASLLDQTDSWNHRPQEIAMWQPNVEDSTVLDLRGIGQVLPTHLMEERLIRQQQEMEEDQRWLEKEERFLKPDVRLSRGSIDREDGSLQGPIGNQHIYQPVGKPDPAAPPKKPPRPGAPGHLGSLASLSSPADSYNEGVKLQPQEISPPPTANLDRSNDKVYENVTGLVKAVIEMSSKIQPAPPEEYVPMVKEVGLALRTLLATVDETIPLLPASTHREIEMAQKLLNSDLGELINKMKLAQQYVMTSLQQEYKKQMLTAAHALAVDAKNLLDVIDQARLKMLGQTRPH
Sequence of Fibroblast growth factor 2 (Homo sapiens) (P09038 whole entry, looked up): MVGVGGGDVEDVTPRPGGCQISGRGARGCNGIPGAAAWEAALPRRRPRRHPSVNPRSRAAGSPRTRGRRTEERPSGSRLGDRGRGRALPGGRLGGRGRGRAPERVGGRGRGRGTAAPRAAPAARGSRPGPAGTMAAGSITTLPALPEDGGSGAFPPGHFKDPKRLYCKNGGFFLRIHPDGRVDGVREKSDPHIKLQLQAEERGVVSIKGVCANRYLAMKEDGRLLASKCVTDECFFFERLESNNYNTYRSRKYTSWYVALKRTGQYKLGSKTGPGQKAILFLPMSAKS

Row | Compound | composite z-score [1] | composite z-score [2] | composite z-score [3] | composite z-score [4] | composite z-score [5] | composite z-score [6] | z-score [7] | composite z-score [8] | composite z-score [9] | z-score [10]
1 | O=C1NC(=O)C2C1C=CC(C(O)C(c1ccccc1)c1ccccc1)N2Nc1ccccn1 (stereo not given) | 2.42 | 1.15 | 0.595 | 0.987 | 0.709 | 1.06 | 0.669 | -0.0403 | 0.843 | -2.04 (inactive)
2 | [N-]=[N+]=NCc1ccccc1[C@H]1OC(c2ccc(OCCCO)cc2)=N[C@@]1(Cc1ccccc1N=[N+]=[N-])C(=O)O | 2.02 | 1.2 | 1.03 | 0.899 | 1.21 | 0.134 | -0.0184 | 0.0929 | 1.23 | -4.21 (inactive)
3 | CCCCC=C[C@@H](NC(=O)C(C)(C)C)c1ccccc1 | 1.14 | 1.09 | 0.35 | 0.935 | 0.495 | -0.0812 | -2.82 | 0.302 | 0.814 | 1.76 (inactive)
4 | CC(C)c1ccc(NN2C(C(O)C(C)c3ccccc3)C=CC3C(=O)N(c4ccccc4)C(=O)C32)cc1 (stereo not given) | 1.63 | 1.17 | 0.531 | 0.988 | 1.2 | 0.558 | -0.864 | 0.155 | 1.19 | 0.222 (inactive)
5 | CN1C2C=C(c3ccc(CO)cc3)C(C3C(=O)N(C(N)=O)C(=O)C32)C1C1CC1 (stereo not given) | 0.573 | -0.241 | -0.215 | 0.586 | -0.189 | -0.379 | -0.572 | -0.72 | 0.239 | -0.0168 (inactive)
6 | C=C(CCCC)/C(=C/C[C@@H](OC(C)=O)c1cccc(OCCO)c1)c1cc(C(=O)OC)ccc1OC | 0.57 | 0.0538 | 0.0738 | 0.249 | 0.705 | 0.0923 | 1.63 | 1.08 | 0.617 | -0.132 (inactive)
7 | COCCOC(=O)N1C(=O)[C@@]2(c3cc(C#CCNC(N)=O)ccc31)[C@H](c1ccccc1OCCO)N1[C@H](c3ccccc3)[C@H](c3ccccc3)OC(=O)[C@H]1[C@@H]2C(=O)N1CCCCCCC1 | 0.364 | 1.17 | 0.183 | 0.858 | 1.28 | 0.937 | -1.51 | 0.76 | 1.13 | -0.193 (inactive)
8 | CC(C)N1C(=O)[C@@]2(Cc3ccccc31)c1ccccc1C(=O)N(Cc1ccccc1C(F)(F)F)[C@H]2c1ccc(CO)cc1 | 0.175 | 0.174 | 0.368 | -0.0628 | 0.902 | 1.18 | -0.602 | 0.76 | -0.203 | -0.301 (inactive)
9 | C=CCN1C(=O)[C@@]2(O[C@@H](CCO)[C@H]([Si](C)(C)c3ccc(OC)cc3)[C@H]2C)c2cc(N3CCCCC3=O)ccc21 | 2.63 | 1.16 | -0.19 | 0.745 | 1.36 | 0.821 | 0.225 | 1.23 | 0.302 | -0.0999 (inactive)
10 | Cc1ccc(S[C@]2(C(=O)NCC(C)C)CC(=O)N(C(C)C)[C@@H]2c2ccc(CO)cc2I)cc1 | -1.38 | -0.807 | -0.0038 | -0.942 | -0.888 | 0.101 | -0.294 | -1.16 | -0.353 | -0.965 (inactive)
11 | C=CCNC(=O)[C@@H]1[C@H]2C(=O)O[C@H](c3ccccc3)[C@H](c3ccccc3)N2[C@H](c2ccc(O)cc2)[C@@]12C(=O)N(C(=O)OCCOC)c1ccc(C#CCC(C(=O)OC)C(=O)OC)cc12 | 1.06 | 1.19 | 0.214 | 0.271 | 1.13 | 0.722 | 0.556 | 0.719 | 0.94 | 0.367 (inactive)
12 | C=CC[C@@]1(C(=O)NCCCOC)N=C(c2ccc(OCCCO)cc2)O[C@@H]1c1ccccc1CN=[N+]=[N-] | 2.86 | 1.21 | 0.117 | 1.01 | 1.15 | 0.312 | 1.7 | 0.309 | 0.719 | 0.645 (inactive)
13 | COc1cc(Cc2cc3c(c(CCc4ccccc4)n2)[Si](C(C)C)(C(C)C)O[C@H]3c2ccccc2)cc(OC)c1OC | -0.133 | -1.36 | -0.114 | 0.0047 | 0.214 | -0.392 | -1.64 | -0.261 | -0.192 | -0.0946 (inactive)
14 | COC(=O)Cn1c(C(=O)N(C)C)cc2c1C[C@H]1CN(C(=O)c3ccccc3)[C@@](Cc3ccccc3)(C(=O)OC)[C@@H]21 | 0.733 | 0.278 | 0.499 | -0.254 | -0.253 | 0.179 | 0.553 | -0.0528 | 0.533 | 3.15 (inactive)
15 | C=CCNC(=O)[C@@H]1[C@H]2C(=O)O[C@H](c3ccccc3)[C@H](c3ccccc3)N2[C@H](c2ccc(OCCO)cc2)[C@@]12C(=O)Nc1ccc(C#CCNC(N)=O)cc12 | 0.156 | -0.0352 | 0.0378 | 0.75 | 0.593 | -0.187 | -0.844 | -0.0354 | 0.671 | -0.851 (inactive)
16 | CCCNC(=O)[C@@]1(Sc2ccc(C)cc2)CC(=O)N(Cc2cc(C(F)(F)F)cc(C(F)(F)F)c2)[C@@H]1c1ccc(CO)cc1 | 2.59 | -0.0696 | -0.251 | -0.452 | -0.245 | -0.375 | -0.328 | -0.675 | -0.037 | -0.297 (inactive)

Row | Compound | composite z-score [1] | composite z-score [2] | composite z-score [3] | composite z-score [4] | composite z-score [5] | composite z-score [6] | z-score [7] | composite z-score [8] | composite z-score [9] | z-score [10]
17 | CCc1cccc(NC(=O)O[C@H]2[C@H](OC(=O)Nc3ccccc3-c3ccccc3)[C@H](OC(=O)Nc3ccccc3-c3ccccc3)[C@@H](OC)O[C@@H]2CO)c1 | 0.979 | 1.21 | 0.775 | 1.01 | 1.36 | 0.598 | -1.35 | 1.21 | 0.834 | 1.09 (inactive)
18 | CC(C)c1ccc(NN2C(C(O)C3CCCCC3)C=CC3C(=O)N(c4ccccc4)C(=O)C32)cc1 (stereo not given) | 1.04 | 1.21 | 0.401 | 0.987 | 0.946 | 0.66 | 0.257 | 1.29 | 1.27 | -1.36 (inactive)
19 | C=CC[C@]1(C(=O)NCCN2CCOCC2)N=C(c2ccc(OCCCO)cc2)O[C@H]1c1ccccc1 | 0.566 | 0.845 | 0.0827 | -0.212 | 1.44 | 1.8 | 0.654 | 0.918 | 0.496 | 0.601 (inactive)
20 | COc1cccc(C)c1NC(=O)O[C@H]1[C@H](OC(=O)Nc2ccccc2)[C@@H](OC(=O)Nc2ccccc2)[C@@H](OC)O[C@@H]1CO | 1.78 | 1.29 | 0.452 | 1.01 | 1.38 | 0.432 | -1.54 | 0.662 | 1.04 | -0.321 (inactive)
21 | C=C(C(=O)CC[C@@H](OC(=O)c1cccnc1)c1cccc(OCCO)c1)C(C)C | 0.317 | -0.4 | -0.896 | 0.496 | 0.866 | 1.33 | 0.313 | 1.13 | 0.386 | -0.128 (inactive)
22 | COC(=O)[C@@]1(Cc2ccccc2)[C@H]2c3cc(C(=O)N(C)C)n(CCF)c3C[C@H]2CN1C(=O)c1ccccc1 | 2.32 | 0.728 | 0.326 | 0.339 | 0.0139 | -0.551 | 0.551 | -0.773 | 0.969 | 1.02 (inactive)
23 | CO[C@H]1O[C@H](CO)[C@@H](OC(=O)Nc2ccccc2)[C@@H]2OC(=O)[C@@H](Cc3ccccc3)C/C=C/C[C@H](Cc3ccccc3)C(=O)O[C@@H]12 | 2.4 | 0.426 | 0.348 | 0.0766 | 0.661 | 0.0861 | -0.282 | 0.449 | 0.95 | -0.283 (inactive)
24 | COC(=O)[C@@]1(Cc2ccc(F)cc2)[C@H]2c3cc(C(=O)N(C)C)n(CCF)c3C[C@H]2CN1C(=O)c1ccccc1 | 1.67 | 0.911 | 0.0655 | 0.911 | -0.0051 | -0.162 | 0.656 | -0.45 | 0.338 | -1.09 (inactive)
25 | COC(=O)C(CC#Cc1ccc2c(c1)[C@]1(C(=O)N2)[C@H](c2ccccc2OCCO)N2[C@H](c3ccccc3)[C@H](c3ccccc3)OC(=O)[C@H]2[C@@H]1C(=O)N1CCN(c2ncccn2)CC1)C(=O)OC | 1.48 | 1.22 | 0.13 | 0.927 | 1.04 | 1 | -1.46 | 0.668 | 0.481 | -0.186 (inactive)
26 | O=C1C[C@@](C(=O)NCC(F)(F)F)(c2ccc([N+](=O)[O-])cc2)[C@@H](c2ccc(CO)cc2I)N1CC12CC3CC(CC(C3)C1)C2 | 1.31 | 0.722 | -0.0231 | 0.93 | 0.994 | 1.34 | 1.73 | 1.22 | 0.249 | -0.251 (inactive)
27 | [N-]=[N+]=NCc1ccccc1C[C@@]1(C(N)=O)N=C(c2ccc(OCCCO)cc2)O[C@@H]1c1ccccc1N=[N+]=[N-] | 1.16 | 1.24 | 0.0254 | 0.991 | 0.102 | -0.131 | 0.306 | -0.804 | 0.68 | -5.46 (inactive)
28 | COC(=O)[C@@]1(Cc2ccc(F)cc2)[C@H]2c3cc(C(=O)N(C)C)n(Cc4ccsc4Br)c3C[C@H]2CN1C(=O)c1ccccc1 | 0.77 | 1.12 | 1.96 | 1.04 | -0.161 | 0.021 | -0.51 | -0.675 | 1.04 | 1.18 (inactive)
29 | CCCCCCc1nc(-c2ccc(OC)nc2)c(C)c2c1[Si](C(C)C)(C(C)C)OC2 | 0.975 | -0.461 | 0.0484 | -0.52 | 0.553 | 0.0695 | -0.498 | 0.524 | -0.491 | 0.146 (inactive)
30 | CCOC(=O)C[C@H]1[C@H](OC(=O)Cc2ccc3c(c2)OCO3)[C@@H](NC(=O)CC(C)C)c2cc(OCCCO)ccc2N1C(=O)c1ccc2ccccc2n1 | 0.212 | 0.832 | 0.325 | 0.973 | 1.32 | 1.28 | -0.944 | 0.424 | 0.249 | 0.739 (inactive)
31 | CCCCN1CC=CC23O[C@@H]4C=CCCOC(=O)C4[C@H]2C(=O)N(CCO)[C@@H]3C1=O (stereo not given in full) | -1.17 | -0.513 | -0.634 | 0.213 | 0.407 | 1.79 | -0.9 | -0.614 | -0.0481 | 0.421 (inactive)
32 | O=C1O[C@@H](c2ccccc2)[C@@H](c2ccccc2)N2[C@@H](c3ccc(OCCO)cc3)[C@]3(C(=O)Nc4ccc(C#CC5=CCCCC5)cc43)[C@@H](C(=O)Nc3nc4ccccc4s3)[C@H]12 | 0.22 | 0.525 | -0.0302 | 0.99 | 0.593 | 1.25 | -2.31 | 0.547 | 0.453 | -2.64 (inactive)
